A number with no mark means an inactive call. Calls of active or inactive are those of the source.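 How the source made its calls: active means z-score of at least 1.8 in each of two replicates, scored against plate mean and spread of sample wells; inactive means the rest.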

A short description of this assay: galactose survival enhancers in mitochondrial complex I cybrids – cell-based, galactose medium, ATP luminescence, primary screen (AID 1645843).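 Further: positive z means more ATP and so rescue of galactose-driven cybrid death.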 As to conditions: complex I mutant cybrid cells, 72 h, hits give high values.
Take `O=c1c2sc(-c3ccc(F)cc3)cc2ncn1Cc1nc2ccccc2[nH]1`: the z-score was 0.44. Take `O=C(C1CCCCCC1)N1CCC(Cn2cc(CCO)nn2)CC1`: the z-score was -0.51. As for `Cc1nc(NC(=O)N2CCCC(c3nc4ccccc4[nH]3)C2)nn1C` (configuration not stated), the figure is 0.195; as for `COC(=O)CCC1CCN(C(=O)CCC(C)C)CC1`, -0.56; as for `Cc1ccc(-c2ccn(CC(=O)Nc3nn(C)c4ccccc34)n2)s1`, 2.7 (active).

In the case of `Cc1cc(C)n(CC(C)n2cnc3cccc(C)c3c2=O)n1` (configuration not stated), the z-score is 0.34. With `CC(=O)N1CCN(C(=O)c2c(-c3ccccc3)nn(-c3ccccc3)c2C)CC1` the figure was -0.38; with `COc1ccccc1N1CCN(C(=O)CCC(C)C)CC1(C)C`, 2.31 (active); with `Cc1nsc(NC(=O)N2CCN(c3ccccc3)CC2C)n1` (configuration not stated), 2.15 (active).

In the case of `C=C1C(C)(C)[C@H]2CC[C@]1(C(=O)N1CCC(n3cc(CCCC)nn3)CC1)C2`, the z-score is 2.16.

Turning to `Cc1nn(C)c(C)c1-c1ccnc(NCc2cnc3ccccn23)n1`, the z-score is -0.925. As for `CCCC(CCC)C(=O)N1CCC(n2cc(C(C)O)nn2)CC1` (configuration not stated), the figure is -0.47; as for `Cc1cc(NC(=O)Cn2ccc(-c3cccc(F)c3)n2)n(-c2ccccn2)n1`, -0.96. As for `COc1cccc2ccc(N3CCN(Cc4ccccn4)CC3)nc12`, the figure is -0.51; as for `CC(=O)N1CCC(NCCOc2c(C)cccc2Cl)CC1`, -0.35; as for `Cc1ccccc1-c1noc(C2CC(C(C)C)=NO2)n1` (configuration not stated), 1.73. As for `CCN1CCC(N2CCCC(CN3CCCC3)C2)CC1` (configuration not stated), the figure is -0.48.

The values above are taken from PubChem BioAssay.
